An excerpt weighted towards active compounds, which were near 2% of everything screened.
GalR3 antag: blocks the human galanin receptor 3. AID 651719. HEK293 GalR3-CNG cAMP membrane potential fluorescence; galR3 body fused to GalR1 C-terminus. hit rate 0.44% among 360,000. inhibition, % at 3 µM. O60755;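 active = inhibition above the screen-wide average plus 3 SD, cut at about 13% in these data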;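 also: forskolin and galanin both at EC90 stimulate the cells; cAMP rise reported by CNG channel membrane potential dye signal; 0% = forskolin plus galanin with DMSO and 100% = forskolin alone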
Target sequence (O60755 1-299 limits assumed): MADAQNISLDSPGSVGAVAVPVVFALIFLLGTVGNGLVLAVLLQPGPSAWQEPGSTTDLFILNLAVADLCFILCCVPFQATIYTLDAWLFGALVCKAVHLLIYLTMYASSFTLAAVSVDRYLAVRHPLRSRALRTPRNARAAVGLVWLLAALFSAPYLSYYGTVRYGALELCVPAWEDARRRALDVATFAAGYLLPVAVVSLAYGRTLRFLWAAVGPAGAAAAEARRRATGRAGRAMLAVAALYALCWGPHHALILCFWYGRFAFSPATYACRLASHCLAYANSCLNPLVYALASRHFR
COUP-TFII inh: blocks human COUP-TFII nuclear receptor | P24468 | HEK293T NGFI-A luciferase reporter, luminescence | inhibition, % at 8.6 µM | hit rate 0.7% among 370,000 | AID 686940;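 active = inhibition above a per-plate cutoff, mean inhibition of test wells between control levels plus 3 SD, cut at about 38% in these data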;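 also: cells cotransfected with COUP-TFII expression vector driving the NGFI-A reporter; 0% = median of COUP-TF2 test wells and 100% = reporter-only cells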
697 NFkB inh: lowers PMA/ionomycin-induced NF-kB signal in 697 B cells. AID 435022. 697 B-cell NF-kB luciferase reporter, 16 h. hit rate 0.33% among 330,000. inhibition, % at 4 µM; in the data active = inhibition above about 35%
Gli-Sufu antag: blocks Gli-Sufu signaling in a luciferase reporter | Sufu-KO-LIGHT fibroblasts, Gli luciferase reporter luminescence | inhibition, % at 5 µM | AID 588413 | hit rate 0.74% among 340,000;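 active = inhibition above about 55%, limit read from the data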;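 also: 0% = DMSO-treated cells and 100% = wells with medium but no cells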
Jurkat NFkB inh: lowers PMA/ionomycin-induced NF-kB signal in Jurkat cells; PMA/ionomycin-induced NF-kB luciferase reporter, luminescence; inhibition, % at 4 µM; hit rate 0.53% among 330,000; in the data active = inhibition above about 50%
VP16 Luc counter: VP16 inhibition counter-screen for COUP-TFII; shares compounds with COUP-TFII inh; HEK293 Gal4-VP16 luciferase reporter, luminescence; inhibition, % at 8.5 µM; hit rate 25% among 2,500; in the data active = inhibition above about 13%
NR2F2 inh conf: confirmation of human COUP-TFII (NR2F2) inhibitors. shares compounds with COUP-TFII inh. inhibition, % at 8.5 µM. hit rate 45% among 2,500. HEK293 NGFI-A luciferase reporter, luminescence;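 active = mean inhibition over three repeats above a set limit taken from the earlier primary screen, cut at about 38% in these data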;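 also: 100% = cells given the luciferase reporter alone without the COUP-TF2 vector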
* hit, by the source's call; / = no result given.

SMILES	GalR3 antag	COUP-TFII inh	697 NFkB inh	Gli-Sufu antag	Jurkat NFkB inh	VP16 Luc counter	NR2F2 inh conf
O=C(NCCCc1ccccc1)C1CCN(c2nc(-c3ccc(Br)cc3)cs2)CC1	/	37*	/	/	/	-1	1
COCCN(C(=O)CCC(=O)Nc1nccs1)C(C(=O)NC(C)(C)C)c1ccc(C)cc1 (stereo not given)	-9	60*	7	-9	5	-1	-5
c1ccc(-c2ccc(CNc3nc(-c4ccccn4)nnc3-c3ccccc3)cc2)cc1	/	55*	/	/	/	-2	18
CC(=O)c1cn(CC(=O)Nc2ccccc2C)c2ccccc12	-4	38*	-18	1	16	-5	25
CC(C)(O)C#Cc1ccc(C(=O)N2CCN(c3ccc([N+](=O)[O-])cc3)CC2)cc1	-3	38*	-50	25	9	6	24
COCCn1c(C)cc(C(=O)CSc2nnnn2C2CCCC2)c1C	0	59*	-123	16	-61	35*	68*
O=C(C1CC1)N1CCC(c2nc(-c3ccc(S(=O)(=O)NCC4CCCO4)cc3)no2)CC1 (stereo not given)	-6	45*	-1	20	34	-4	20
O=C(CCc1ccccc1)N[C@H]1/C(=N/O)CCC[C@]12C(=O)N(Cc1ccccc1)c1ccccc12	/	18	/	/	/	/	/
COC(=O)[C@]12C[C@H](CC(=O)N3CCSCC3)C(=O)N(Cc3ccc(Cl)cc3Cl)C1=C[C@H](C1CCCC1)O[C@@H]2C	/	12	/	/	/	/	/
Clc1ccc(-n2nnnc2-c2cnc(-c3ccncc3)nc2-c2cccs2)cc1	-2	9	-5	11	10	/	/
C[C@@H]1COc2cc(Br)ccc2S(=O)(=O)N1Cc1cn(Cc2ccc(Br)cc2)nn1	/	14	/	/	/	/	/
CC(=O)c1ccc(NS(=O)(=O)c2ccc(C(C)(C)C)cc2)cc1	-7	14	-12	18	-2	/	/
Cc1c(C)n(Cc2ccccc2)c2ncnc(Cl)c12	-10	45*	-24	6	16	10	42*
O=C(CN1C(=O)C(c2ccc(F)cc2)=NC12CCCC2)Nc1ccc(F)cc1	/	39*	0	41	29	-5	28
O=C(OC12CCCN(C1)/C(=C/c1ccc(Cl)cc1)C2)C1CCCCC1 (stereo not given)	/	1	/	/	/	/	/
CCOC(=O)N1CCN(C(=O)c2ccc3c(c2)N(C)C(=O)/C(=C\c2ccc(OCC)c(OC)c2)S3)CC1	-3	51*	-64	-8	12	2	24
Nc1ccc(-c2nc3c(Cl)cc(N)cc3[nH]2)cc1	1	48*	-41	/	24	57*	36
NC(Cc1ccc(Cl)cc1)c1csc(NC(=O)NCC2CCCCC2)n1 (stereo not given)	-9	81*	/	/	/	2	0
Cc1cccc(C(=O)Nc2nc3ncccn3c2-c2ccc(C(F)(F)F)cc2)c1	/	1	/	/	/	/	/
CC(C)Oc1ccc(/C=C(\C#N)C(=O)NC2CC2)cc1	-4	82*	1	-3	-1	-95	-37
CCOc1ccc(-n2c(SCC(=O)Nc3ccccc3-c3ccccc3)nnc2-c2ccccc2)cc1	/	10	/	/	/	/	/
O=C(NCCc1ccc(Cl)cc1)c1ccc2ccccc2n1	-9	-15	-32	-27	-8	/	/
COC(=O)C1CN(Cc2cn(Cc3ccc(Cl)cc3)nn2)CCS(=O)(=O)N1Cc1ccc(F)cc1 (stereo not given)	/	13	/	/	/	/	/
COc1cc(C#Cc2c(-c3cncn3C)n(C)c3ccc(-c4cnc(OC)nc4)cc23)cc(OC)c1	-5	45*	29	1	-1	-8	-1
O=C(Nc1ccc(C(=O)OC2CCCCC2)cc1)c1ccncc1	-4	53*	-83	3	-25	-8	13
SMILES	GalR3 antag	COUP-TFII inh	697 NFkB inh	Gli-Sufu antag	Jurkat NFkB inh	VP16 Luc counter	NR2F2 inh conf
CCCC1CCC2(CC1)CCC2OC(=S)Nc1ccc(N(C)C)cc1 (stereo not given)	/	-1	/	/	/	/	/
Cc1ccc(Nc2nc(-c3ccc(S(=O)(=O)N4CCOCC4)cc3)cs2)cc1	-2	38*	-2	6	8	0	18
Cc1ccc(-n2c(SC/C=C/c3ccccc3)nnc2-c2cccs2)cc1	/	7	/	/	/	/	/
O=C(Nc1ccc(Oc2ccccc2)cc1)c1csc([C@@H]2C[C@H](O)[C@@H](CO)O2)n1	-4	52*	/	/	/	-17	27
CCOc1ccc(OCC)c(NC(=O)C2CCCN2S(=O)(=O)c2cccc3cccnc23)c1 (stereo not given)	4	40*	-2	-3	-18	1	12
CCOc1ccccc1-c1nc(CN2CCCN(C(=O)c3ccco3)CC2)c(C)o1	0	-11	-25	3	-3	/	/
COc1ccc(-c2csc(NC(=O)C3=NN(c4ccccc4)C(=O)CC3)n2)cc1	-2	49*	-13	2	-5	-25	19
Cc1ccc(-n2ncc3c(NCc4cccnc4)ncnc32)c(C)c1	-3	41*	-54	27	22	-12	24
Cc1cccc(Nc2nc(-c3c(C)nc4ccccn34)cs2)c1	-4	53*	-67	49	44	-6	44*
Clc1ccc(OCCOc2ccc(Br)nc2Br)c(Cl)c1	/	-21	/	/	/	/	/
Cc1ccccc1C1CCC2(CCC(=O)N2CC[C@@H](O)c2ccccc2)CC1 (stereo not given in full)	/	-10	/	/	/	/	/
CCc1c(C)nc2ccc(Br)cc2c1SCCC#N	-1	38*	-19	6	1	12	24
COc1cccc2c(=O)cc(C)n(CC(=O)Nc3cccc(C)c3)c12	-6	47*	-29	49	-2	-8	16
COc1cccc(/C=N/NC(=O)C(=O)N/N=C/c2cccc(OC)c2OC)c1OC	2	-1	-8	4	-12	/	/
NC(=S)n1[nH]c(-c2ccc([N+](=O)[O-])cc2)c(N=Nc2ccc(O)cc2)c1=O	-3	-15	10	3	20	/	/
O=C(NCCc1c[nH]c2ccccc12)OCc1cn(Cc2cc(F)cc(F)c2)nn1	/	-5	/	/	/	/	/
CC(C)CNC(=O)OCc1cn(Cc2ccc(C(F)(F)F)cc2)nn1	/	-1	/	/	/	/	/
CCOc1cc(CNCc2ccncc2)cc(Br)c1OCc1ccc(F)cc1	-4	39*	-45	9	13	4	8
